Autofluor counter: counter-screen for toxin protease inhibitors: compound fluorescence | fluorescence intensity (test concentration not listed) | compound autofluorescence counterscreen, microsphere flow cytometry; active compounds read high | 360,000 tested, 3.1% active | AID 624483; in the data active = fluorescence intensity above about 16000; inconclusive = no clear call, values can overlap the other calls
BoNT A protease: BoNT/A light chain protease inhibitors, primary screen, biochemical, flow cytometry, MLPCN library. multiplex microsphere protease substrate cleavage. inhibition, % at 10 µM. 360,000 tested, 0.17% active. AID 588499, 2011
MazEF act: activators of E. coli MazEF toxin-antitoxin RNase, primary screen, biochemical, fluorescence, uHTS. FAM/BHQ RNA-DNA oligo cleavage fluorescence, 5 h. activation, % at 20 µM. 350,000 tested, 0.32% active. AID 504720, 2011; in the data active = activation above about 50%
Target sequence (P0AE70 whole entry, looked up): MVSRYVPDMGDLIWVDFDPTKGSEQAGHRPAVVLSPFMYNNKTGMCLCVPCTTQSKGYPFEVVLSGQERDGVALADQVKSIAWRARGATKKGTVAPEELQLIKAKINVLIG
BoNT F protease: BoNT/F light chain protease inhibitors, primary screen, biochemical, flow cytometry, MLPCN library; 360,000 tested, 0.22% active; Multiplex microsphere protease cleavage assay; inhibition, % at 10 µM; AID 588497, 2011; in the data active = inhibition above about 35%, passing the limit was not always enough; inconclusive = no clear call, values can overlap the other calls
Anthrax LF inh2: Bacillus anthracis LF protease inhibitors, primary screen, biochemical, multiplex microsphere, MLPCN library. 360,000 tested, 0.12% active. inhibition, % at 10 µM. Lethal factor (Bacillus anthracis), P15917. AID 588501, 2011. multiplex microsphere protease cleavage assay
Hits are given with their value; – = inactive; ? = inconclusive; · = no result given; + = active, no number. Only some compounds are listed: those with a hit (about 3.7% of all), similar ones and a draw of the others. Cut-off read from the data, not from the text of the source, unless noted: active = inhibition above about 30%; inconclusive = no clear call, values can overlap the other calls; inactive = below that.

SMILES | Autofluor counter | BoNT A protease | MazEF act | BoNT F protease | Anthrax LF inh2
COc1ccc(CSc2nnc(SCc3ccc([N+](=O)[O-])cc3)s2)cc1 | 23671 | – | – | – | –
Cc1cccc(NC(=S)NCc2ccc3c(c2)cc(C)n3C)c1C | – | 47.2 | – | – | –
O=C(N/N=C/c1ccco1)c1ccncc1 | 24013 | – | – | – | –
Cc1cc(C(F)(F)F)nc(SCC(=O)Nc2ccccc2)n1 | 22832 | ? | – | – | –
COc1ccc(NC(=O)C23CC4CC(C2)CC(n2cnc(Br)n2)(C4)C3)c(C)c1 | – | – | – | – | –
C[C@@H]1CCCCO[C@H](CN(C)Cc2ccc(C(F)(F)F)cc2)[C@@H](C)CN([C@H](C)CO)C(=O)c2cc(NS(=O)(=O)c3cn(C)cn3)ccc2O1 | – | – | – | – | –
CC(C)(C)NC(=O)C1CC(=O)OC1(C)C (centres undefined) | 21395 | – | – | – | –
CC[C@]12c3[nH]c4cc(-c5ccco5)ccc4c3CCN1C(=O)[C@@H](CC(=O)NCCCN(C)C)C[C@@H]2C(=O)N1CCN(C(=O)c2ccco2)CC1 | – | – | 53 | – | –
O=C(Nc1ccc(Cl)cc1C(=O)NCC1CCCO1)c1ccc(Cl)cc1Cl (centres undefined) | – | – | – | – | –
CCOC(=O)CSc1cn2c(n1)CCC2 | 24514 | – | – | – | –
Cc1noc(C)c1C(=O)NNc1ccc(C(C)C)cc1 | · | · | – | · | ·
O=S(=O)(Nc1ccc2c(c1)nc1n2CCN(Cc2ccccc2)C1)c1ccc(F)cc1 | 24166 | – | – | – | –
Cc1ccc(NC(=O)c2cc(S(=O)(=O)N3CCCCC3)ccc2N2CCOCC2)cc1 | – | – | – | – | –
O=C(Nc1cc([N+](=O)[O-])ccc1N1CCCC1)c1ccccc1 | – | – | – | – | –
COc1cccc(C2C(C(=O)Nc3cccnc3)=C(C)Nc3nnnn32)c1OC (centres undefined) | – | – | – | – | –
COc1cc(C(=O)N(Cc2ccccn2)CC2CCCO2)cc(OC)c1OC (centres undefined) | 21493 | – | – | – | –
O=C(NC12CC3CC(CC(C3)C1)C2)c1cccnc1 | – | – | – | – | –
CC(C)CCNC(=O)c1ccc2c(c1)ncn2C1CCCCC1 | 19635 | – | – | – | –
c1ccc(SCc2nc3ccccc3[nH]2)cc1 | 24904 | – | – | – | –
Clc1cccc(CNCCCSc2ncccn2)c1 | – | – | – | ? | –
Cc1ccccc1NC(=O)CCN1C(=O)CSC1=O | – | – | – | – | –
CCc1sc(C(=O)Nc2ccsc2C(=O)OC)cc1Br | 16369 | – | – | – | –
Cc1cc(OC(C)C(=O)NCC2CCC(C(=O)O)CC2)c2c(C)c(C)c(=O)oc2c1 (centres undefined) | – | – | – | – | –
CCCC(=O)NC1=C(C#N)C2(CCCC2)Cc2ccccc21 | 17626 | ? | – | – | –
CCC1(O)CCCC2C3CCC4CC(=O)CCC4(C)C3C(=O)CC21C (centres undefined) | – | – | – | – | –
SMILES | Autofluor counter | BoNT A protease | MazEF act | BoNT F protease | Anthrax LF inh2
Cc1ccc(C)c(N2CCN(C(=O)c3cc4sccc4n3C)CC2)c1 | 22451 | ? | – | – | –
CCOC(=O)c1c(NC(=O)c2ccccc2Br)sc2c1CCc1ccccc1-2 | 22027 | ? | – | – | –
O=C(Nc1ccccc1)c1ccc(NCCc2ccccc2)c([N+](=O)[O-])c1 | – | – | + | – | –
O=[N+]([O-])c1ccc(Cl)c(/C=N/n2c(-c3ccncc3)n[nH]c2=S)c1 | – | – | – | ? | 37
Cn1c(=O)cc(SCC(=O)Nc2ccc3c(c2)OCO3)c2ccccc21 | – | – | – | – | –
CCn1c(Cc2ccccc2)nnc1SCC(=O)Nc1ccc2c(c1)OCCO2 | 17692 | ? | – | – | –
O=C(O)c1ccccc1S(=O)CCO (centres undefined) | 22978 | – | – | – | –
O=C(Cn1cnc2ccccc21)NCCCN1CCOCC1 | 24254 | – | – | – | –
CCOC(=O)N1CCN(S(=O)(=O)c2ccc(C)c(C)c2)CC1 | 23015 | ? | – | – | –
O=c1[nH]c(C2CCCN(S(=O)(=O)c3ccc(F)cc3)C2)nc2c1nnn2Cc1ccccc1 (centres undefined) | 21368 | – | – | – | –
CCOC(=O)Nc1nc(C)c(C(=O)c2ccc(Cl)cc2)s1 | – | – | 86.3 | – | –
Cc1cc(N/C(=N\S(=O)(=O)c2ccc(F)cc2F)c2ccccc2)no1 | 17822 | – | – | – | –
COCc1[nH]nc2c1C(c1cc(OC)c(O)c(OC)c1)C(C#N)=C(N)O2 (centres undefined) | – | – | 195 | – | –
O=S(=O)(c1cccc2nsnc12)N1CCOCC1 | – | – | – | – | –
O=C(CSc1nnc2scc(-c3ccccc3)n12)NCc1ccc2c(c1)OCO2 | – | – | – | – | –
O=C(COC(=O)C1CC(=O)N(CCc2ccccc2)C1)c1ccc[nH]1 (centres undefined) | · | · | – | · | ·
CC1(C(=O)Nc2ccc3ccccc3c2)CCC(=O)N1C1CCN(Cc2ccccc2)CC1 (centres undefined) | – | – | · | – | –
CCn1c(SCc2nc3ccccc3[nH]2)nnc1-c1cccnc1 | 24875 | ? | – | – | –
Cc1oc(C(=O)Nc2ccc(C(=O)O)cc2)cc1COc1ccccc1 | 16440 | – | – | – | –
CSc1nc(C)cc(SCC(=O)Nc2ccccc2)n1 | 23915 | – | – | – | –
O=C(Cn1nnc2ccccc2c1=O)N[C@H](C(=O)O)c1ccccc1 | – | – | – | – | –
Cc1csc(C(=O)NCC(=O)NNC(=O)c2cccc(Cl)c2)c1 | – | – | – | – | –
COCCCNC(=O)C(=O)Nc1ccc2c(c1)N(S(=O)(=O)c1cccs1)CCC2 | – | – | – | – | –
CCn1c(CSc2nc3ccccc3[nH]2)n[nH]c1=S | 23009 | – | – | – | –
O=C(Nc1nnc(C2CC2)s1)c1cccc(S(=O)(=O)N2CC(c3ccccc3)CC2=O)c1 (centres undefined) | – | – | – | – | –
SMILES | Autofluor counter | BoNT A protease | MazEF act | BoNT F protease | Anthrax LF inh2
O=[N+]([O-])c1cc(C(F)(F)F)ccc1NCCOc1ccccc1 | – | – | – | – | –
O=C(CSc1ncn[nH]1)Nc1ccccc1-c1ccccc1 | – | – | – | – | –
O=C(CSc1nc(C(F)(F)F)cc(=O)[nH]1)Nc1nccs1 | ? | – | – | – | –
CC1(C)NC(C)(C)C(O)(C(N)=O)C1=O (centres undefined) | 23198 | – | – | – | –
Cc1ccc(S(=O)(=O)NCCC(=O)NC2CCCC2)cc1 | 20213 | ? | – | – | –
CCOc1cc(NC(=S)Nc2cccc(OC)c2)c(OCC)cc1NC(=O)c1ccc(C)cc1 | – | – | – | – | –

High-throughput results from PubChem.
